Experimental data from PubChem BioAssay (EPA / NIEHS).
Activity calls are given as the source filed them. The calls were made as follows: active = hit-call score of the fitted dose curve at least 0.9, where 1 is the maximum; inactive = score below 0.9.

Experiment: BSK_LPS_PGE2: BioMAP Diversity Plus: LPS Assay for Prostaglandin E2 (PGE2) Biomarker Activity (AID 2283082)
Conditions: primary human HUVEC with PBMC; actives raise or lower the signal
Description: BSK_LPS is a cell-based, multiplexed-readout assay that uses umbilical vein endothelium and peripheral blood mononuclear cells, a human vascular primary cell co-culture, with measurements taken at 24 hours after chemical dosing in a 96-well plate.BSK_LPS_PGE2 is an assay component measured in the BSK_LPS assay. It measures PGE2 antibody related to regulation of gene expression using ELISA technology.Data from the assay component BSK_LPS_PGE2 was analyzed into 1 assay endpoint. This assay endpoint, BSK_LPS_PGE2, was analyzed with bidirectional fitting relative to DMSO as the negative control and baseline of activity. Using a type of binding reporter, gain or loss-of-signal activity can be used to understand changes in the signaling as they relate to the gene PTGER2. Furthermore, this assay endpoint can be referred to as a primary readout, because this assay has produced multiple assay endpoints where this one serves a signaling function. To generalize the intended target to other relatable targets, this assay endpoint is annotated to the gpcr intended target family, where the subfamily is rhodopsin-like receptor.
The levels of cell surface (or secreted, indicated by the prefix "s") biomarker endpoints were measured by ELISA. Overt cytotoxicity to cells in confluent adherent cultures (all systems other than the BT system) was assessed by measuring total protein levels using sulforhodamine B (SRB) staining in parallel cultures at the time of biomarker measurements, indicated as SRB endpoints. For proliferation assays for adherent cell types, individual cell types are cultured at sub-confluence and relative cell numbers quantified by SRB staining at time points optimized for each system (48 h: 3C and CASM3C systems; 72 h: BT and HDF3CGF systems; 96 h: SAg system). SRB was performed by staining cells with 0.1% SRB after fixation with 10% TCA and reading wells at 560 nm.Viability and proliferation of PBMC (T cells) was quantified by Alamar Blue reduction for the SAg and BT systems. For PBMC viability (referred to as PBMC Cytotoxicity within the assay endpoint names), cells were plated (75,000/well in a 96-well plate) and then chemical samples added for 1 h before addition of activators, SEB and TSST-1 (20 ng/mL final concentration each). Cells were incubated for 90 h. Then, Alamar Blue (20 uL/well) (Invitrogen, Cat DAL1100) was added for 6 h, and the plates were read with a fluorescence microplate reader at 546/580 nm (excitation/emission). For PBMC proliferation, cells were plated and activated as above but incubated for only 16 h prior to addition of Alamar Blue. Plates were read after 6 h.

| SMILES | AC50 | outcome |
| --- | --- | --- |
| NC(=O)c1nc(-c2cccc(-c3cc(F)ccc3OCC(F)(F)C(F)(F)F)c2)n[nH]1 | 38.2 µM (active) |  |
| CCN(Cc1cccc(S(=O)(=O)O)c1)c1ccc(C(=C2C=CC(=[N+](CC)Cc3cccc(S(=O)(=O)O)c3)C=C2)c2ccccc2S(=O)(=O)[O-])cc1 |  | inactive |
| O=c1ccc2ccccc2o1 |  | inactive |
| O=c1[nH]sc2ccccc12 | 3.94 µM (active) |  |
| CCCCCCCCCC(=O)O |  | inactive |
| CCOC(=O)O[C@H](C)OC(=O)c1ccc2c(c1)cc(C(=O)NC1CCN(C(C)C)CC1)n2Cc1cc(-c2ccc(Cl)s2)on1 | 7.65 µM (active) |  |
| CN(C[C@@H](CC[N+]12CCC(C3CCCCC3)(CC1)CC2)c1ccc(Cl)c(Cl)c1)C(=O)c1cc(C(F)(F)F)cc(C(F)(F)F)c1 |  | inactive |
| CCCCCCCCN(C)CCCCCCCC |  | inactive |
| Cc1ccc2oc(CN(Cc3ccccc3)C(=O)Nc3c(F)cc(F)cc3F)c(-c3ccc(Cl)cc3)c2c1 |  | inactive |
| CC1=CC(=O)/C(=C(/C)O)C(=O)O1 |  | inactive |
| Cc1cn([C@H]2C[C@H](N=[N+]=[N-])[C@@H](CO)O2)c(=O)[nH]c1=O |  | inactive |
| CCCCCCCCCCCCO |  | inactive |
| c1ccc2n[nH]nc2c1 |  | inactive |
| CC[C@@H]1C[C@H](N(Cc2cc(C(F)(F)F)cc(C(F)(F)F)c2)C(C)=O)c2cc(C(F)(F)F)ccc2N1C(=O)OC(C)C |  | inactive |
| OC12N=C(c3ccccc3)SC1Cc1cc(Cl)ccc12 (stereo not given) |  | inactive |
| CC(O)CC(C)(C)O (stereo not given) |  | inactive |
| CN(C)c1ccc(C(=C2C=CC(=[N+](C)C)C=C2)c2ccc(N(C)C)cc2)cc1 | 1.13 µM (active) |  |
| CC1(C)NC(=O)N(c2ccc([N+](=O)[O-])c(C(F)(F)F)c2)C1=O |  | inactive |
| NCc1cccc(C2CCN(C(=O)c3ccc(C#Cc4ccccc4F)o3)CC2)c1 |  | inactive |
| COCC(C)OCC(C)OCC(C)O (stereo not given) |  | inactive |

| SMILES | AC50 | outcome |
| --- | --- | --- |
| COc1cc(C(=O)NC2CCN(C)CC2)ccc1Nc1ncc2c(n1)N(C1CCCC1)CC(F)(F)C(=O)N2C | 5.48 µM (active) |  |
| C[C@]12CC[C@@H]3c4ccc(O)cc4CC[C@H]3[C@@H]1CC[C@H]2O |  | inactive |
| CC[C@H](NC(=O)c1cc(F)ccc1NS(=O)(=O)c1cccc2cccnc12)c1ccccc1 | 8.72 µM (active) |  |
| COc1cccc([C@H](O)C2CCN(CCc3ccc(F)cc3)CC2)c1OC |  | inactive |
| CN(C)C(=O)C1(N2CCCCC2)CCN(CC[C@@]2(c3ccc(Cl)c(Cl)c3)CN(C(=O)c3ccccc3)CCO2)CC1 |  | inactive |
| OCCO |  | inactive |
| Cc1c2ccccc2c(C)c2c1ccc1ccccc12 |  | inactive |
| Oc1ccc2ccccc2c1 | 13.2 µM (active) |  |
| Clc1ccccc1C(c1ccccc1)(c1ccccc1)n1ccnc1 | 5.45 µM (active) |  |
| Oc1ccccc1 |  | inactive |
| CCCCCCCCCCCC[N+](C)(C)C |  | inactive |
| CC(C)(O)c1ccc(CNC(=O)c2cccnc2Oc2ccc3nonc3c2)cc1 |  | inactive |
| CN1C(=O)CC[C@H]1c1cccnc1 |  | inactive |
| O=C1CCC(C2CCCCC2)CC1 |  | inactive |
| CC(=O)N1CCN(c2ccc(OC[C@H]3CO[C@](Cn4ccnc4)(c4ccc(Cl)cc4Cl)O3)cc2)CC1 |  | inactive |
| Cc1ncc(CO)c(CO)c1O |  | inactive |
| CCCCCc1ccc(N)cc1 | 12 µM (active) |  |
| CCCCOC(=O)c1ccc(O)cc1 | 20 µM (active) |  |
| CCCCCCCCOc1ccc(C(=O)c2ccccc2)c(O)c1 |  | inactive |
| CCN(CC)C(=O)c1cc(S(=O)(=O)Cc2ccccc2)c(N2CCC(c3ccccc3)CC2)cc1N(CC)CCN(C)C |  | inactive |
